What all share (assay): DAPPL (digital affinity profiling via proximity ligation, sequencing); 10 mM Tris-HCl pH 7.5, 50 mM NaCl, 1 mM DTT, 4% glycerol, room temperature, 30 min; GST-TFs on glutathione beads, 16-mer random dsDNA library, 0.1% formaldehyde crosslink after washing; high values mean tight binding
What all share (conditions): protein: recombinant; tags: N-terminal GST; dsDNA, one strand shown

One assay concerns the target T1, ERF (Homo sapiens, UniProt P50548 1-548).
T1 sequence: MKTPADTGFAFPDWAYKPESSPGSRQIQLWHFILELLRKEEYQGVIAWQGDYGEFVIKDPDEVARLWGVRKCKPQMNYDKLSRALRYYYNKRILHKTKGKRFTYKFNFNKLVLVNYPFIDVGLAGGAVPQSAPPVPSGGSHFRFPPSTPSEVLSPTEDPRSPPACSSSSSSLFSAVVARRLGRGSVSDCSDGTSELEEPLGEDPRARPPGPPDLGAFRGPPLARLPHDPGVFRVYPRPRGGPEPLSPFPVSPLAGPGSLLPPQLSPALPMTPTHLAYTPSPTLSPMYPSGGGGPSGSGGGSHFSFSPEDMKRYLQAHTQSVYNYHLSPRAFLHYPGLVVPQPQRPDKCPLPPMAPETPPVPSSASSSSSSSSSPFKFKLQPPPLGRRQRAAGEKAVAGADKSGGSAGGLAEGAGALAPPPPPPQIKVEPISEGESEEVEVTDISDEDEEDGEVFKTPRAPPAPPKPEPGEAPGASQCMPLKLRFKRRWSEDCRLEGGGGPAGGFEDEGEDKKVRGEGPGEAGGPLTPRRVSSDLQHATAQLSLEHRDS
The essentials: (§1)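 Pools were built from human transcription factors expressed in yeast as GST fusions, captured on glutathione beads and DNA-barcoded, along with a tag-only sample. Incubation with 200 nmole of a 16-mer random double-stranded DNA library lasted 30 min at room temperature in Tris/NaCl/DTT/glycerol buffer, and was followed by washing, 0.1% formaldehyde crosslinking, proximity ligation, PCR amplification and Illumina NextSeq500 sequencing. Binding signal is the quotient of each hexamer's read frequency for a factor and its frequency for the tag-only sample.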

The target of the next assay is T2, ETV3L (Homo sapiens, UniProt Q6ZN32 1-361).
T2 sequence: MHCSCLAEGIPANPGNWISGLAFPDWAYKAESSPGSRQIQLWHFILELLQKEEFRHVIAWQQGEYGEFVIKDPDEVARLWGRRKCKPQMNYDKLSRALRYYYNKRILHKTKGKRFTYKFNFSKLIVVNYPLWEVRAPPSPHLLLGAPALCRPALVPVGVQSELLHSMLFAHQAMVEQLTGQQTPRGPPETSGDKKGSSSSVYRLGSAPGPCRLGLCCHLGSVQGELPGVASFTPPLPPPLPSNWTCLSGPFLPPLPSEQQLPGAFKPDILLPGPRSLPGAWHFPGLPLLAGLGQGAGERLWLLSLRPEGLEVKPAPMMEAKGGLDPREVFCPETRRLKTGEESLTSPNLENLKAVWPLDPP
The essentials:
as §1

The target of a further assay is T3, ETS2 (Homo sapiens, UniProt P15036 1-469).
T3 sequence: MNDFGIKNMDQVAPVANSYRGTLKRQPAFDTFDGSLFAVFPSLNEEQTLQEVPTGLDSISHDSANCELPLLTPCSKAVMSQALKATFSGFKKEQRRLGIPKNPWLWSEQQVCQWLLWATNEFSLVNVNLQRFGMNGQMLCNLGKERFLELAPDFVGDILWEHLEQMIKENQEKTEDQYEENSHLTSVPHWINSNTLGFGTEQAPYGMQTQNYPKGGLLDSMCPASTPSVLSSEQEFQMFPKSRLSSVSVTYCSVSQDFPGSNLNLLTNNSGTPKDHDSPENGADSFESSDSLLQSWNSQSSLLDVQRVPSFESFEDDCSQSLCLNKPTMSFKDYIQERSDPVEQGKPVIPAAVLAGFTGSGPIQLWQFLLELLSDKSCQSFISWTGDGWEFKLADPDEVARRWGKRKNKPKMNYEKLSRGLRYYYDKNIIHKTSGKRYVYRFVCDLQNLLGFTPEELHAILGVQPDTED
The essentials: as §1

The target of another assay is T4, SPDEF (Homo sapiens, UniProt O95238 1-335).
T4 sequence: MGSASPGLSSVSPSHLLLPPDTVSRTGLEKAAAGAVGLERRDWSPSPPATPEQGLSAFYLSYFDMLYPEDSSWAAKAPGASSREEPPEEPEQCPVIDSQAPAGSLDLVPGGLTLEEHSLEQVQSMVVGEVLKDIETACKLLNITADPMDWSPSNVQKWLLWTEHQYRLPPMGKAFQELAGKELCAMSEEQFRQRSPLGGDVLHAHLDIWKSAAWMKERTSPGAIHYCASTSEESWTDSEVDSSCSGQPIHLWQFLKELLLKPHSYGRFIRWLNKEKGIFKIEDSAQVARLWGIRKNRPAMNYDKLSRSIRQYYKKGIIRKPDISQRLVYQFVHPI
The procedure, abridged:
as §1

The target of a further assay is T5, ETV7 (Homo sapiens, UniProt Q9Y603 1-341).
T5 sequence: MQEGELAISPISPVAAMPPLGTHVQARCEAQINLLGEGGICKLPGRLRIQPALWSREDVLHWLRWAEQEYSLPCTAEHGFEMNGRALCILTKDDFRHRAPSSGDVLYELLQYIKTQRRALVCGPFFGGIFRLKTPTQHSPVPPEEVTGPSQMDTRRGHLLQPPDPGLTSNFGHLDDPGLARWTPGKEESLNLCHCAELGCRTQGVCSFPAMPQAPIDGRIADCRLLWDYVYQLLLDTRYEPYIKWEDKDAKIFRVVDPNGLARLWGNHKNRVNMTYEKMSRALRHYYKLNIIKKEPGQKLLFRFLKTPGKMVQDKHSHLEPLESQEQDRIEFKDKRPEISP
The essentials: as §1

For another assay, the target named is T6, ELF5 (Homo sapiens, UniProt Q9UKW6-2 1-255).
T6 sequence: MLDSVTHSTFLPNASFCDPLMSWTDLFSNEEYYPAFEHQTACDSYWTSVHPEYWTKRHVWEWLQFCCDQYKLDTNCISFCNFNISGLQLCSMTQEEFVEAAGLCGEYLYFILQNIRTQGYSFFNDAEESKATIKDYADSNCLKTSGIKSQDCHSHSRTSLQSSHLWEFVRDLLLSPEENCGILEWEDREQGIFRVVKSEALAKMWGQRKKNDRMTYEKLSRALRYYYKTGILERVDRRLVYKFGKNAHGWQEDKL
The essentials: as §1

For the next assay, the target named is T7, ETV3 (Homo sapiens, UniProt P41162-2 1-143).
T7 sequence: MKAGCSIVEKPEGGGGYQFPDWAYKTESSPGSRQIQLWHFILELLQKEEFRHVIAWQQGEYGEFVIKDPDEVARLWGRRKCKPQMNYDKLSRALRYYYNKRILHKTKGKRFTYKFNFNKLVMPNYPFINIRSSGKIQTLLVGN
The essentials:
as §1

The next assay has as its target ETV6 (Homo sapiens, UniProt P41212 1-452). The procedure, abridged:
as §1

Chain of ETV6 (P41212 whole entry): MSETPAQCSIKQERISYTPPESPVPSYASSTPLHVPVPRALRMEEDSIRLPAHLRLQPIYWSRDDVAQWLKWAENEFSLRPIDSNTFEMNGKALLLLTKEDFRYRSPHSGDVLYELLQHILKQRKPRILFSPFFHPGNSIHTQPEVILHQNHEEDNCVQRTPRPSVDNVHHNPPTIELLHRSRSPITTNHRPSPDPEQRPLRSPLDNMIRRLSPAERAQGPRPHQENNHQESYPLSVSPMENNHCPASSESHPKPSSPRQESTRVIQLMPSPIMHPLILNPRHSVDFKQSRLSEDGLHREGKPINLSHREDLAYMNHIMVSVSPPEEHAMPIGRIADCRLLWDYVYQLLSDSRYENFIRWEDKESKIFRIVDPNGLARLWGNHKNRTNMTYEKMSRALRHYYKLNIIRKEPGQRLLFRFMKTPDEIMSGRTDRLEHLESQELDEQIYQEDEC

As to GCGACC, the binding signal in the assay with ERF was 1.13 fold enrichment (6-mer frequency, TF over GST control); in the assay with ETV3L it was 1.14 fold enrichment (6-mer frequency, TF over GST control); in the assay with ETS2, 1.19 fold enrichment (6-mer frequency, TF over GST control); with SPDEF it was 1.14 fold enrichment (6-mer frequency, TF over GST control); in the assay with ETV7, 1.06 fold enrichment (6-mer frequency, TF over GST control); in the assay with ELF5, 1.1 fold enrichment (6-mer frequency, TF over GST control). The binding signal is 1.1 fold enrichment (6-mer frequency, TF over GST control) with ETV3 and 1.08 fold enrichment (6-mer frequency, TF over GST control) with ETV6.
Regarding GCACAA, the binding signal was 1.16 fold enrichment (6-mer frequency, TF over GST control) in the assay with ERF; 1.08 fold enrichment (6-mer frequency, TF over GST control) in the assay with ETV3L; 1.12 fold enrichment (6-mer frequency, TF over GST control) with ETS2; 1.05 fold enrichment (6-mer frequency, TF over GST control) in the assay with SPDEF; 1.09 fold enrichment (6-mer frequency, TF over GST control) with ETV7; 1.1 fold enrichment (6-mer frequency, TF over GST control) in the assay with ELF5. The binding signal is 1.14 fold enrichment (6-mer frequency, TF over GST control) with ETV3 and 1.11 fold enrichment (6-mer frequency, TF over GST control) with ETV6.
Consider AGATGC, for which the binding signal in the assay with ERF was 1.23 fold enrichment (6-mer frequency, TF over GST control); in the assay with ETV3L, 1.09 fold enrichment (6-mer frequency, TF over GST control); with ETS2 it was 1.09 fold enrichment (6-mer frequency, TF over GST control); with SPDEF, 1.03 fold enrichment (6-mer frequency, TF over GST control); in the assay with ETV7 it was 1.03 fold enrichment (6-mer frequency, TF over GST control); with ELF5 it was 1.12 fold enrichment (6-mer frequency, TF over GST control). Besides, the binding signal with ETV3 is 1.06 fold enrichment (6-mer frequency, TF over GST control); with ETV6, 1.04 fold enrichment (6-mer frequency, TF over GST control).
As to TATACT, the binding signal was 1.3 fold enrichment (6-mer frequency, TF over GST control) in the assay with ERF; 1.29 fold enrichment (6-mer frequency, TF over GST control) with ETV3L; 1.38 fold enrichment (6-mer frequency, TF over GST control) with ETS2; 1.52 fold enrichment (6-mer frequency, TF over GST control) with SPDEF; 1.31 fold enrichment (6-mer frequency, TF over GST control) in the assay with ETV7; 1.34 fold enrichment (6-mer frequency, TF over GST control) with ELF5. In addition, the binding signal was 1.34 fold enrichment (6-mer frequency, TF over GST control) with ETV3 and 1.45 fold enrichment (6-mer frequency, TF over GST control) with ETV6.
For the sequence CGCCTC, the binding signal with ERF is 1.37 fold enrichment (6-mer frequency, TF over GST control); with ETV3L, 1.49 fold enrichment (6-mer frequency, TF over GST control); with ETS2 it was 1.27 fold enrichment (6-mer frequency, TF over GST control); with SPDEF, 1.39 fold enrichment (6-mer frequency, TF over GST control); in the assay with ETV7, 1.26 fold enrichment (6-mer frequency, TF over GST control); with ELF5, 1.43 fold enrichment (6-mer frequency, TF over GST control). Also, the binding signal with ETV3 is 1.37 fold enrichment (6-mer frequency, TF over GST control); in the assay with ETV6 it was 1.42 fold enrichment (6-mer frequency, TF over GST control).
As to ACTGAC, the binding signal in the assay with ERF is 1.18 fold enrichment (6-mer frequency, TF over GST control); with ETV3L it was 1.19 fold enrichment (6-mer frequency, TF over GST control); with ETS2, 1.32 fold enrichment (6-mer frequency, TF over GST control); with SPDEF, 1.18 fold enrichment (6-mer frequency, TF over GST control); with ETV7 it was 1.26 fold enrichment (6-mer frequency, TF over GST control); with ELF5, 1.21 fold enrichment (6-mer frequency, TF over GST control). The binding signal is 1.21 fold enrichment (6-mer frequency, TF over GST control) in the assay with ETV3 and 1.19 fold enrichment (6-mer frequency, TF over GST control) with ETV6.
For ACACAC, the binding signal is 1.14 fold enrichment (6-mer frequency, TF over GST control) with ERF; 1.15 fold enrichment (6-mer frequency, TF over GST control) with ETV3L; 1.17 fold enrichment (6-mer frequency, TF over GST control) with ETS2; 1.14 fold enrichment (6-mer frequency, TF over GST control) with SPDEF; 1.19 fold enrichment (6-mer frequency, TF over GST control) in the assay with ETV7; 1.16 fold enrichment (6-mer frequency, TF over GST control) in the assay with ELF5. Further, the binding signal was 1.18 fold enrichment (6-mer frequency, TF over GST control) in the assay with ETV3 and 1.21 fold enrichment (6-mer frequency, TF over GST control) with ETV6.
Take TTTTAG: the binding signal with ERF is 1.26 fold enrichment (6-mer frequency, TF over GST control); with ETV3L, 1.26 fold enrichment (6-mer frequency, TF over GST control); with ETS2 it was 1.2 fold enrichment (6-mer frequency, TF over GST control); with SPDEF, 1.12 fold enrichment (6-mer frequency, TF over GST control); with ETV7 it was 1.24 fold enrichment (6-mer frequency, TF over GST control); in the assay with ELF5, 1.06 fold enrichment (6-mer frequency, TF over GST control). Moreover, the binding signal in the assay with ETV3 is 1.21 fold enrichment (6-mer frequency, TF over GST control); with ETV6, 1.19 fold enrichment (6-mer frequency, TF over GST control).

These data come from publication PMC7862700, “An all-to-all approach to the identification of sequence-specific readers for epigenetic DNA modifications on cytosine”.
